D1 potentiator: human D1 dopamine receptor positive modulation. P21728. 360,000 tested, 0.036% active. HEK293 TREx D1 cells, calcium flux, dopamine EC20 potentiation. potentiation, % at 10 µM. AID 504651; in the data active = potentiation above about 30%; also: 0% is about no effect
D1 agonist: agonists of human D1 dopamine receptor. P21728. HEK293 T-REx D1 cells, calcium flux, agonist mode. activation, % at 2 µM. 360,000 tested, 1% active. AID 504660; in the data active = activation above about 30%; also: 0% is about no effect
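Agonism was scored from calcium flux recorded over 180 s (1 read/s) after pintool compound addition, following a 10-cycle baseline. Cells were inducible force-coupled HEK293 TREx D1, plated overnight at 30 C and loaded with no-wash calcium dye.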
DRD3 agonist: activates the human D3 dopamine receptor | P35462 | D3R DiscoveRx beta-arrestin cells, luminescence, 90 min | AID 652048 | max activation, % | 410,000 tested, 0.58% active; in the data active = max activation above about 30%; also: 0% is about no effect
Target sequence (P35462 whole entry, looked up): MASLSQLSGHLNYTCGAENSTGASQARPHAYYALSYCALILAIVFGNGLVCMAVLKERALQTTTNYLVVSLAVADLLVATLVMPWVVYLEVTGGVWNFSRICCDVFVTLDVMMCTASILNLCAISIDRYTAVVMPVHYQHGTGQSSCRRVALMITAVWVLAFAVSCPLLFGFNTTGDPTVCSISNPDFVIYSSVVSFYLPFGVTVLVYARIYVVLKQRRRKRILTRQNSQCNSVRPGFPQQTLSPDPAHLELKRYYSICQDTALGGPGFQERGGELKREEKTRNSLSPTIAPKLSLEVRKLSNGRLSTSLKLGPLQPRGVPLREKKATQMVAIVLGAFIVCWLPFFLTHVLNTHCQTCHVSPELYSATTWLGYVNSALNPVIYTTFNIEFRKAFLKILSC
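Agonist mode: compounds and dopamine controls were applied to plated cells for 90 min at 37 degrees C after an overnight attachment at 1500 cells/well. Luminescent read-out followed 30 - 60 minutes at room temperature with DiscoveRx detection reagent.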
D1 antagonist: human D1 dopamine receptor antagonism | HEK293 TREx D1 cells, calcium flux, dopamine EC80; hits give low values | 360,000 tested, 3.2% active | P21728 | activity change, negative = inhibition, % at 10 µM; in the data active = activity change below about -30%; also: % is scaled to controls: 0 for no effect and ±100 for the full control effect
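Compound effects on dopamine-evoked calcium signalling were measured in tetracycline-induced HEK293 Trex D1 cells. Dopamine at EC80 followed a 180 s compound pre-read, and fluorescence was tracked kinetically for 180 s more.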
D3 antag: antagonists of human D3 dopamine receptor; P35462; D3R cells, DiscoveRx beta-arrestin luminescence, antagonist mode; hits give low values; max response, negative = inhibition, %; 360,000 tested, 2.5% active; in the data active = max response below about -50%; inconclusive = no clear call, values can overlap the other calls; also: % is scaled to controls: 0 for no effect and ±100 for the full control effect
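Cells plated overnight at 1500 cells/well, then exposed to library compounds with dopamine controls for 90 minutes at 37 degrees C. DiscoveRx reagent added for 30–60 minutes at room temperature; luminescence read, quantitative HTS format.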
Numbers without * were called inactive; ? = inconclusive; . = not tested or not shown; ! = not active in a repeat. Hits are enriched below; roughly 6% of the tested compounds scored in any of these assays.

SMILES | D1 potentiator | D1 agonist | DRD3 agonist | D1 antagonist | D3 antag
O=C(NCC(c1ccc(F)cc1)N1CCOCC1)c1cc(F)c(F)c(F)c1F (stereo not drawn) | -9.1 | 3.3 | -0.4 | -6.2 | 15.6
O=S(=O)(c1ccc(Br)cc1)N1CCN(S(=O)(=O)c2ccc3c(c2)OCCO3)CC1 | 0.0 | -0.2 | . | 13.6 | .
CC1CC(C)CN(C(=O)C2CCCN(c3ncnc4c3nc3n4CCCCC3)C2)C1 (stereo not drawn) | 5.0 | -1.9 | 1.3 | 10.7 | 0.7
CCOc1cccc2sc(N(CCCN(C)C)C(=O)c3ccc(C(=O)c4ccccc4)cc3)nc12 | -1.9 | 42.6* | -16.0 | -32.9* | -27.9
C[C@@H]1CN([C@@H](C)CO)C(=O)CCCn2nncc2CO[C@@H]1CN(C)S(=O)(=O)c1ccc(Oc2ccccc2)cc1 | . | . | 0.8 | . | 14.1
O=C(c1cccs1)N1CCc2ccccc21 | -0.1 | 5.1 | -16.5 | -6.1 | ?
O=c1c2cc([N+](=O)[O-])ccc2sn1-c1ccccc1 | . | . | -19.4 | . | -94.0*
O=C(NNC(=O)C(c1ccccc1)c1ccccc1)c1ccccn1 | -1.4 | 3.6 | -24.2 | 11.9 | -86.0*
CCC(=O)c1ccc(OCC(O)CNCc2ccc(F)cc2)cc1 (stereo not drawn) | -1.1 | 9.7 | 4.3 | -5.0 | -15.5
CCOC(=O)C(CCc1ccccn1)c1ccccc1 (stereo not drawn) | . | . | -10.0 | . | -23.8
C=CC1=C2C=C(C3CC3)N(CCCN(CC)CC)C=C2C(=O)C(C)(OC(=O)c2ccco2)C1=O (stereo not drawn) | . | . | 46.2* | . | -13.0
Cc1nnsc1C(=O)Nc1ccc(S(=O)(=O)N2CCC(C)CC2)cc1 | -8.7 | 20.8 | 2.9 | -48.4* | -1.2
O=C(COC(=O)/C=C/c1cccc(F)c1)NC1CC1 | . | . | -3.9 | . | ?
NS(=O)(=O)c1cccc(NC(=O)CSc2nnc(NC3CC3)s2)c1 | . | . | -3.4 | . | -14.1
CCOc1ccc(NC(=O)CCN2CCN(c3ccccc3OC)CC2)cc1 | 6.7 | 1.6 | -14.1 | -8.6 | -90.7*
CCCn1nc(C(=O)NCc2ccccn2)c2ccccc2c1=O | -22.9 | 1.7 | -0.9 | -38.9* | 15.7
CN(C)c1nc(-c2ccccc2)nnc1C(F)(F)F | -4.0 | 0.9 | 3.4 | 5.8 | -64.5*
CCCCOC(=O)c1ccc(NC(=O)/C=C/c2cccs2)cc1 | -12.6 | 9.2 | -35.1 | -9.8 | -23.2
COc1ccc(N(CC(=O)N2CCN(Cc3ccccc3)CC2)S(C)(=O)=O)c(OC)c1 | -6.8 | 2.2 | -7.4 | -2.8 | -1.9
COc1cc(Cn2ncc3c4sc(C)cc4n(C)c3c2=O)cc(OC)c1 | -3.3 | 13.4 | . | -0.2 | .
COc1ccccc1C(=O)Nc1ccnn1C1CCN(C/C=C/c2ccc(F)cc2)CC1 | -2.0 | 22.5 | -13.1 | -32.3* | 22.2
Cc1nc(C(F)(F)F)ccc1C(=O)N1CCC1(C)C(=O)NCc1cccs1 (stereo not drawn) | . | . | -2.6 | . | -90.7*
CC(C)CCn1c(=O)c2sccc2n2c(CCCC(=O)NC3CCC(C)CC3)nnc12 (stereo not drawn) | -3.4 | 0.3 | -19.0 | -5.3 | .
COc1cc(OC)c(NC(=O)N2CCc3c([nH]c4ccccc34)C2c2ccccc2F)cc1Cl (stereo not drawn) | -1.4 | 0.7 | -7.6 | -6.5 | .
CN1CCN(C(=O)c2c(NC(=O)c3ccco3)sc3c2CCC(C(C)(C)C)C3)CC1 (stereo not drawn) | -5.9 | 34.1* | -4.0 | -0.9 | -17.9
SMILES | D1 potentiator | D1 agonist | DRD3 agonist | D1 antagonist | D3 antag
COC(=O)c1ccccc1NC1=C/C(=N\S(=O)(=O)c2cccs2)c2ccccc2C1=O | -5.2 | 9.2 | -47.5 | 1.0 | -93.1*
CC(C)(C)OC(=O)N(CCc1ccccc1)Cc1ccccc1OCc1cccc(NC(=O)/C=C/c2ccccc2)c1 | . | . | -7.4 | . | -27.7
CC(CC(=O)Nc1ccc2c(c1)c(=O)n(C)n2Cc1ccc(F)cc1)C(F)(F)F (stereo not drawn) | . | . | 10.2 | . | 28.0
COc1ccc(N(CC(C)C)S(=O)(=O)c2nnc(NC(=O)c3ccco3)s2)cc1 | 0.2 | 0.4 | -15.7 | 1.1 | -91.0*
CCOc1ccc(-c2ccc(SCC(=O)NCC3CCCO3)nn2)cc1 (stereo not drawn) | -3.2 | 1.4 | -6.2 | 9.3 | 5.8
CCCc1c(C(=O)N/N=C(\C)c2ccccn2)nnn1-c1nonc1N | . | . | -13.1 | . | -84.9*
Cn1nc(C(=O)NCc2ccccc2Cl)c2c1-c1ccccc1S(=O)(=O)C2 | 1.4 | 2.8 | 3.0 | -30.6*! | 3.0
COc1ccc(C(=O)C2CCCN(Cc3cc(C)c(O)c(C)c3)C2)c(OC)c1 (stereo not drawn) | -0.7 | 13.1 | -25.0 | 2.7 | ?
CC1(C(=O)NS(=O)(=O)Cc2ccccc2C(F)(F)F)CCN1C(=O)C/C=C/c1ccccc1 (stereo not drawn) | . | . | 3.0 | . | 26.1
NC(=O)[C@@H]1CCCNc2c(I)cc([N+](=O)[O-])cc2C(=O)N[C@@H](CCCN=C(N)N)C(=O)N[C@@H](CCCN=C(N)N)C(=O)N1 | -4.4 | -0.3 | . | -38.7* | .
CCSc1nsc(NC(=O)Nc2ccccc2Cl)n1 | . | . | 8.4 | . | 2.6
COc1ccc(CCn2c(-c3ccccc3)nc3c(c(=O)c4ccccc4n3C)c2=O)cc1 | -7.6 | 1.2 | . | -8.4 | .
C=CCc1c(C)nc2ccc(C(=O)OCC)cc2c1Cl | -4.4 | 2.9 | 8.6 | 3.5 | 16.7
CCCCN(C)c1c(C)nc2ccc(C(=O)NCCCn3ccnc3)cn12 | . | . | -3.1 | . | 2.0
COc1cccc(NC(=S)N(CCc2ccc(OC)c(OC)c2)Cc2ccccn2)c1 | -1.9 | 2.1 | -19.0 | -16.6 | -53.2*
Clc1ccc2c(NCc3ccccc3)ccnc2c1 | -4.8 | 20.8 | 5.3 | -37.5* | 25.7
CCOC(=O)C1CCN(C(=O)CSc2cc(=O)n(CC)c3ccccc23)CC1 | 2.4 | -2.5 | -21.6 | -4.1 | -78.9*
COc1ccc(Br)cc1S(=O)(=O)N(CC(=O)N1CCOCC1)c1ccccc1 | -0.1 | 2.7 | -6.6 | -0.3 | -119.5*
Cc1ccc(SCCOCCN2CCc3ccccc3C2)cc1 | -8.2 | 3.3 | -10.6 | -3.2 | -104.8*
CCOc1ccc(NC(=O)CSc2nnc(-c3ccncc3)n2-c2ccccc2)cc1 | -4.3 | -0.4 | -7.2 | -1.0 | .
Cc1ccnc(NC(=O)c2ccc(S(=O)(=O)N3CCCCCC3)cc2)c1 | 3.6 | -0.1 | -10.4 | 2.1 | -25.0
Cc1ccc(-c2csc(-c3c(N)c(C(=O)c4ccc5c(c4)OCO5)n4ccccc34)n2)cc1 | -1.8 | 4.6 | -11.0 | -17.4 | .
COc1cccc(C2CC(=O)Nc3cc(OC)c(OC)c(OC)c32)c1OC(C)C (stereo not drawn) | -4.2 | 1.4 | 1.5 | 5.9 | .
Cc1ccc(-c2nc(CN3CCCC(C(=O)N4CCOCC4)C3)c(C)o2)cc1 (stereo not drawn) | -0.1 | -0.4 | -3.3 | -33.8* | -3.2
Cc1ccc(/C=C/C(=O)N2CCN(c3ncccn3)CC2)o1 | -4.8 | 1.9 | -8.0 | -42.8* | -23.6
COc1ccc(NC(=O)C2Cc3c(-c4cccc(NC(C)=O)c4)ccnc3O2)cc1 (stereo not drawn) | . | . | -6.8 | . | -57.7*
COc1cccc(CNC(=O)CCCN2C(=O)C(c3ccccc3)Oc3cccnc32)c1OC (stereo not drawn) | -6.2 | 2.2 | -1.9 | 4.6 | -13.5
Cc1cc(C(=O)Nc2ccc3c(c2)OCCO3)ccc1[N+](=O)[O-] | -5.6 | 0.2 | -11.0 | -9.1 | -62.5*

Source: PubChem
